Assay results as given in paper PMC7826789 (International Journal of Molecular Sciences, 2021).

Experiments:
Conditions in all cases: Compound Concentration (nM):1000
DLK = test system: T1, DLK
T1 construct: gene MAP3K12

DMPK2 = test system: T2, DMPK2
T2 construct: gene CDC42BPG

DMPK = test system: DMPK
DRAK1 = test system: T3, DRAK1
T3 construct: gene STK17A

DRAK2 = test system: T4, DRAK2
T4 construct: gene STK17B

DYRK1A = test system: DYRK1A
DYRK1B = test system: DYRK1B
DYRK2 = test system: DYRK2
EGFR(E746-A750del) = test system: EGFR(E746-A750del)
EGFR(G719C) = test system: EGFR(G719C)
EGFR(G719S) = test system: EGFR(G719S)
[1] = test system: EGFR(L747-E749del, A750P)
[2] = test system: EGFR(L747-S752del, P753S)
EGFR(L747-T751del,Sins) = test system: EGFR(L747-T751del,Sins)
EGFR(L858R) = test system: EGFR(L858R)
EGFR(L858R,T790M) = test system: EGFR(L858R,T790M)
EGFR(L861Q) = test system: EGFR(L861Q)
EGFR(S752-I759del) = test system: EGFR(S752-I759del)
EGFR(T790M) = test system: EGFR(T790M)
EGFR = test system: EGFR
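Further: KINOMEscan scanMAX binding as percent activity remaining versus control; lower means stronger binding.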

Compound	Percent Control (DLK) [%]	Percent Control (DMPK2) [%]	Percent Control (DMPK) [%]	Percent Control (DRAK1) [%]	Percent Control (DRAK2) [%]	Percent Control (DYRK1A) [%]	Percent Control (DYRK1B) [%]	Percent Control (DYRK2) [%]	Percent Control (EGFR(E746-A750del)) [%]	Percent Control (EGFR(G719C)) [%]	Percent Control (EGFR(G719S)) [%]	Percent Control [1] [%]	Percent Control [2] [%]	Percent Control (EGFR(L747-T751del,Sins)) [%]	Percent Control (EGFR(L858R)) [%]	Percent Control (EGFR(L858R,T790M)) [%]	Percent Control (EGFR(L861Q)) [%]	Percent Control (EGFR(S752-I759del)) [%]	Percent Control (EGFR(T790M)) [%]	Percent Control (EGFR) [%]
CC(C)COC(=O)c1ccc2c(c1)/C(=C/Nc1ccc(S(N)(=O)=O)cc1)C(=O)N2 [GW416981X]	14	100	100	0.3	5.5	26	45	18	82	4.6	32	62	48	60	15	100	8.8	100	95	13
COc1cc2ncnc(Nc3ccc4c(cnn4Cc4ccccc4)c3)c2cc1OC.Cl [GW282449A]	87	100	100	100	100	100	97	87	6.7	0	1.4	11	3.4	5.2	0.9	78	0	78	7.2	4.4
C[C@@H](Oc1cc(-n2cnc3ccc(OC4CCN(C)CC4)cc32)sc1C(N)=O)c1ccccc1Cl [GSK579289A]	78	100	80	100	93	100	100	49	92	81	59	58	100	100	79	85	64	66	62	75
NS(=O)(=O)c1ccc(N/N=C2\C(=O)Nc3ccc(C(=O)NCCc4c[nH]cn4)cc32)cc1 [GW300660X]	100	100	100	3.8	12	50	100	11	100	100	73	100	100	100	100	99	85	97	95	99
COc1cc(C=NNc2ncnc3c2cnn3-c2ccccc2)ccc1O [GW513184X]	96	100	100	83	71	53	66	28	26	58	44	46	33	64	96	76	62	64	82	100
Cl.O=S1CCN(Cc2ccc(-c3ccc4ncnc(Nc5ccc(OCc6ccccc6)c(F)c5)c4c3)o2)CC1 [GW576924A]	90	100	100	100	100	100	100	91	14	0	2.2	1.3	5.9	42	0.3	100	0	1.4	46	0.5
Cl.c1ccc(Cc2nc3ccc(Nc4ncnc5ccccc45)cc3[nH]2)cc1 [GR269666A]	83	100	100	68	100	100	100	73	70	0	0.6	41	70	37	36	100	9.8	71	100	5
CC1=C(C(=O)Nc2ccc3[nH]ncc3c2)C(c2ccc(Cl)c(Cl)c2)CC(=O)N1 (centres unmarked) [GSK299115A]	77	82	100	100	84	70	59	68	98	66	100	100	97	100	100	65	86	89	77	100
COc1cc(N2CCN(C(C)C)CC2)ccc1Nc1nc(Nc2ccc(F)cc2C(=O)NC[C@@H](O)CO)c2cc[nH]c2n1 [GSK1392956A]	77	75	100	87	93	53	75	24	74	94	87	83	71	94	73	7.6	60	86	4.4	76
Cc1cc(O)cc(C)c1/C=C/c1cncc(C(N)=O)c1 [GW435821X]	90	100	100	100	100	93	100	75	69	89	67	68	87	100	80	100	71	78	94	78
